# Calls of active or inactive are those of the source. How the source made its calls: active means hit-call score of the fitted dose curve at least 0.9, where 1 is the maximum; inactive means score below 0.9.
# Experiment: STM_H9_OrnithineISnorm_perc: Stemina devTOX quickPredict H9 human embryonic stem cell (hESC)-based Assay for Ornithine (ORN) Metabolite Biomarker, Normalized (AID 2283712);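 further: ornithine released into spent medium during last day measured by mass spectrometry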
# Excerpt: STM_H9_secretome utilizes undifferentiated H9 cells to measure relative changes in two metabolites, ornithine (ORN) and cystine (CYSS) in the secretome, targeting a critical drop in the ORN/CYSS ratio as a biomarker for developmental toxicity.STM_H9_OrnithineISnorm is one of 10 components calculated in the STM_H9_secretome assay. It measures the integrated area of the endogenous ornithine normalized to the spiked-in isotopically labeled standard and to the median value of the 0.1% DMSO neutral control treatment using UPLC-HRMS technology.Data from the assay component STM_H9_OrnithineISnorm_perc was analyzed at the assay endpoint STM_H9_OrnithineISnorm_perc in the positive analysis fitting direction relative to DMSO as the negative control and baseline of activity. Using a type of binding reporter, gain or loss-of-signal activity can be used to understand relative metabolite change.
# H9 hESCs maintained in a pluripotent state were exposed to test compound for 72h with chemical replenishment with media replacement every 24h. Cell-conditioned media from the final 24-h treatment period was collected for analysis of the targeted biomarker, and cell viability of the corresponding cell layer was assessed. The chemical library was tested in blinded fashion. Each test plate included 1uM Methotrexate (MTX; Selleck Chemicals, Houston, Texas) as a positive reference, 5 nM MTX as a negative reference, 0.1% DMSO as the neutral (vehicle) control, and sample-level media blanks.H9 cell-conditioned media from the final 24-h treatment period was collected for analysis of the targeted biomarker and cell viability was measured from the corresponding cell layer. Cell viability was measured using the CellTiter-Fluor assay (Promega, Madison, Wisconsin) based on proteolytic cleavage of a substrate to fluorescent signal proportional to the number of living cells. The cell viability Relative Fluorescence Unit (RFU) was background corrected and normalized to mean RFU of the neutral control (0.1% DMSO). The collected H9-cell-conditioned media samples were processed for targeted biomarker analysis as described (Palmer et al., 2013). Briefly, spent media samples were deproteinized (40% acetonitrile) and processed for UPLC-HRMS. Data acquisition was performed using 4 separate UPLC-HRMS systems, consisting of an Agilent 1290 Infinity LC system (Agilent Technologies) interfaced with an Agilent high-resolution mass spectrometer (models G6520A, G6520B, G6530A, and G6224A). A Waters Acquity UPLC BEH Amide column (2.1mm x 50mm, 1.7lm particle size; Waters, Milford, Massachusetts) maintained at 40C was applied for separation of metabolites using a 6.5min solvent gradient with 0.1% formic acid in water and 0.1% formic acid in acetonitrile (1.0ml/min flow rate). Data were acquired using MassHunter Acquisition software (version B 04.00, Agilent Technologies). The extracted ion chromatogram (EIC) areas for ORN, CYSS, and their respective spike-in C13-standards were determined using the Agilent MassHunter Quantitative Analysis software, version B.05.00 or newer (Agilent Technologies), and data were normalized as described in Palmer et al. (2017).
SMILES,AC50,outcome
CCCCCOC(=O)COc1cc(N2C(=O)C3=C(CCCC3)C2=O)c(F)cc1Cl,0.104 µM (active),
COC(=O)c1ccc(I)cc1S(=O)(=O)NC(=O)Nc1nc(C)nc(OC)n1,,inactive
CC(C)CCCCCCc1ccc(O)cc1,73.4 µM (active),
C=CCOC(Cn1ccnc1)c1ccc(Cl)cc1Cl (stereo not given),,inactive
Cc1nn(C)c(Oc2ccccc2)c1C=NOCc1ccc(C(=O)OC(C)(C)C)cc1,0.0118 µM (active),
CN(C)C(=O)Nc1ccc(Cl)c(Cl)c1,,inactive
CCNc1nc(N)nc(Cl)n1,,inactive
CCSC(=O)N(CC(C)C)CC(C)C,,inactive
N[C@@H](Cc1cc(I)c(Oc2ccc(O)c(I)c2)c(I)c1)C(=O)O,,inactive
O=C(Nc1ccc([N+](=O)[O-])cc1Cl)c1cc(Cl)ccc1O,,inactive
CCCCOC(=O)C(C)Oc1ccc(Oc2ccc(C(F)(F)F)cn2)cc1 (stereo not given),,inactive
S=C([S-])NCCNC(=S)[S-].[Mn+2],88.1 µM (active),
COC(=O)CSc1cc(N=c2sc(=O)n3n2CCCC3)c(F)cc1Cl,78.8 µM (active),
CC(C)(c1ccc(O)cc1)c1ccc(O)cc1,67.3 µM (active),
CSC(=O)c1cccc2nnsc12,80.2 µM (active),
S=C(S)NCCNC(=S)S.[Mn+2].[S-]C([S-])=NCCN=C([S-])[S-].[Zn+2],,inactive
CCCCOC(=O)[C@@H](C)Oc1ccc(Oc2ccc(C(F)(F)F)cn2)cc1,80.7 µM (active),
CCOC(=O)C(C)Oc1ccc(Oc2cnc3cc(Cl)ccc3n2)cc1 (stereo not given),,inactive
O=C(O)C1(C(=O)Nc2ccc(Cl)cc2Cl)CC1,,inactive
C[C@]12C[C@H](O)[C@H]3[C@@H](CCC4=CC(=O)CC[C@@]43C)[C@@H]1CC[C@@H]2C(=O)CO,77 µM (active),
OB(O)O,,inactive
N#CSCSc1nc2ccccc2s1,17.2 µM (active),
CC(C)(C)[C@@H](O)[C@@H](Cc1ccc(Cl)cc1)n1cncn1,,inactive
COC(=O)c1ccccc1C(=O)O,0.00297 µM (active),
O=C(c1ccc(O)cc1O)c1ccc(O)cc1O,51.1 µM (active),
CCCCC(CC)COC(=O)c1ccccc1C(=O)O (stereo not given),341 µM (active),
CCCN(CCC)c1c([N+](=O)[O-])cc(C(F)(F)F)c(N)c1[N+](=O)[O-],,inactive
CCN(Cc1c(F)cccc1Cl)c1c([N+](=O)[O-])cc(C(F)(F)F)cc1[N+](=O)[O-],17.2 µM (active),
Oc1ccc(C(c2ccc(O)cc2)C(Cl)(Cl)Cl)cc1,0.00653 µM (active),
C#CCOC(=O)[C@@H](C)Oc1ccc(Oc2ncc(Cl)cc2F)cc1,65.5 µM (active),

# From PubChem BioAssay (EPA / NIEHS)
